Z-score data for 25 compounds are collected here from PubChem BioAssay.

Activity calls are given as the source filed them.

The nature of the assay: PSAC antagonists in infected red cells, primary screen, cell-based, P. falciparum Indochina, OD700, 2 h (AID 1155).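 Also: lysis reports solute entry through the parasite surface anion channel PSAC; channel blockers reduce lysis of infected cells.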 The following applies: P. falciparum Indochina infected erythrocytes, osmotic lysis OD700; higher = more signal, called active from +8 up or from −8 down.
For `COc1ccc(C#Cc2ccc3c(c2)[C@]2(C(=O)N3)[C@H](C(=O)N3CCN(c4ncccn4)CC3)[C@H]3C(=O)O[C@H](c4ccccc4)[C@H](c4ccccc4)N3[C@@H]2c2ccc(O)cc2)cc1`, the z-score was 1.59 (inactive).

Take `CCCC[C@H]1C[C@@H]1[C@@H]1N(P(=O)(c2ccccc2)c2ccccc2)[C@](CO)(c2ccccc2)CC12CC2`: the z-score was 0.761 (inactive).

Consider `O=C(N1CCCCC1)[C@]1(CCS(=O)(=O)c2ccccc2)N=C(c2ccc(OCCCO)cc2)O[C@@H]1c1ccccc1`, for which the z-score is 19.5 (active).

On to `OCCCc1cc[n+](Cc2cccc(OC(F)(F)F)c2)cc1`, for which the z-score is 0.816 (inactive).

Turning to `COc1ccc([Si](C)(C)[C@H]2[C@H](CC(=O)N3CCC[C@H]3CO)O[C@@]3(C(=O)N(Cc4cccc(N5CCC5=O)c4)c4ccccc43)[C@@H]2C)cc1`, the z-score is 1.06 (inactive).

`CCCNC(=O)[C@@]1(c2ccc([N+](=O)[O-])cc2)CC(=O)N(CC23CC4CC(CC(C4)C2)C3)[C@@H]1c1ccc(CO)cc1I`: the z-score is 13.3 (active).

With `CCCNC(=O)[C@@]1(C)c2ccccc2C(=O)N(Cc2cc(F)cc(C(F)(F)F)c2)[C@H]1c1ccc(CO)cc1`, the z-score was 0.576 (inactive).

On to `C=C[C@H](C)[C@H](OC(=O)Nc1ccc(OC)cc1)c1ccc(O)c2ccccc12`, for which the z-score was 0.435 (inactive).

For the compound `O=c1cccc(-c2ccccc2)o1`, the z-score was 0.578 (inactive).

For the compound `CC1CC/C=C\[C@H]2OC34C=CCN(Cn5nnc6ccccc65)C(=O)[C@H]3N(CCCO)C(=O)[C@@H]4C2C(=O)O1` (stereo not given in full), the z-score was 0.563 (inactive).

In the case of `COc1ccc(C#Cc2ccc3c(c2)[C@]2(C(=O)N3)[C@H](c3ccc(OCCO)cc3)N3[C@H](c4ccccc4)[C@H](c4ccccc4)OC(=O)[C@H]3[C@@H]2C(=O)Nc2nc3ccccc3s2)cc1`, the z-score was 2.11 (inactive).

For the compound `C=C(C(=O)CC[C@H](OC(=O)c1cccnc1)c1ccccc1OCCO)C(C)C`, the z-score was 0.943 (inactive).

In the case of `C=CC[C@@]1(C(=O)NCCN2CCOCC2)N=C(c2ccc(OCCCO)cc2)O[C@@H]1c1ccccc1CN=[N+]=[N-]`, the z-score was 13.4 (active).

For `C=CCOC(=O)[C@H]1[C@@H]2C(=O)O[C@@H](c3ccccc3)[C@@H](c3ccccc3)N2[C@@H](c2ccc(OCCOC(=O)[C@@H]3C[C@@H]4C(=O)NCC(=O)N4[C@@H]3c3ccc(O)cc3)cc2)[C@]12C(=O)Nc1ccc(I)cc12`, the z-score is 1.39 (inactive).

On to `CCOC(=O)C[C@H]1[C@H](OC(=O)c2ccc(C(=O)c3ccccc3)cc2)[C@@H](NC(=O)c2ccc3ccccc3n2)c2cc(OCCCO)ccc2N1C(=O)c1ccc2ccccc2n1`, for which the z-score was 1.1 (inactive).

`C=CCC(OC(C)=O)[C@@H]1[C@@H](N(Cc2ccc(-c3cccc(C(F)(F)F)c3)o2)C(=O)Cc2ccc(OC)cc2)c2cc(OCCCO)ccc2N1C(=O)Cc1ccc(OC)cc1` (stereo not given in full): the z-score is -0.139 (inactive).

With `C=CCC(OC(C)=O)[C@@H]1[C@@H](N(Cc2ccc(-c3ccccc3)cc2)C(=O)c2ccc(C)cc2)c2cc(OCCCO)ccc2N1C(=O)Cc1ccc(OC)cc1` (stereo not given in full), the z-score was -1.46 (inactive).

As for `C=C(COC)C(=O)CC[C@@H](OC(=O)c1ccccc1-c1ccccc1C(=O)O)c1ccc(CO)o1`, the z-score is 0.802 (inactive).

Regarding `CN(C)CCCC[C@@H]1NC(=O)[C@@H]2C[C@H](C(=O)NCCCCCN)[C@H](c3ccc(O)cc3)N2C1=O`, the z-score was 0.0694 (inactive).

`CN(C)CCCN1C(=O)[C@@]2(c3ccc([N+](=O)[O-])cc3)CC(=O)N(C3CCCCC3)[C@@H]2c2ccc(CO)cc21`: the z-score is -0.249 (inactive).

As for `O=C1C2C=CC(C(O)c3cccc4ccccc34)N(n3cnnc3)C2C(=O)N1Cc1ccccc1` (stereo not given), the z-score was 0.327 (inactive).

On to `COCCCNC(=O)[C@]1(Cc2ccccc2N=[N+]=[N-])N=C(c2ccc(OCCCO)cc2)O[C@@H]1c1ccccc1CN=[N+]=[N-]`, for which the z-score is 21.2 (active).

For the compound `C=C(COC)C(=O)CC[C@H](OC(=O)c1cccnc1)c1ccccc1OCCO`, the z-score was 0.805 (inactive).

Consider `CCOC(=O)N1C(c2ccc(OCCCO)cc2)=NC(C(=O)OC)N1C(=O)OCC` (stereo not given), for which the z-score was 2.44 (inactive).

For `C=CCOC(=O)[C@H]1[C@@H]2C(=O)O[C@@H](c3ccccc3)[C@@H](c3ccccc3)N2[C@@H](c2ccc(OCCOC(=O)[C@H]3C[C@H]4C(=O)N[C@@H](CCCC[N+](C)(C)C)C(=O)N4[C@H]3c3ccc(O)cc3)cc2)[C@]12C(=O)Nc1ccccc12`, the z-score was -1.12 (inactive).
